In the library only some 7.5% were active in any assay of this set; here they are far more common.
TSHR antag: antagonists of human thyroid stimulating hormone receptor | P16473 | TSHR-expressing cells, TSH-stimulated cAMP HTRF, 2 h; active compounds read low | activity change, negative = inhibition, % at 11.5 µM | 330,000 tested, 0.2% active | AID 504810;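 active = activity change below a set negative limit, meaning inhibition stronger than a set level, cut at about -70% in these data; inconclusive = activity change between two set negative limits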
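Cell-based HTRF cAMP assay; TSHR cells + compound, TSH EC80 (4nM final), 2 h, 37 deg C. Lysis with anti-cAMP cryptate and cAMP-d2, 30 min RT, read 665/620 nm.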
VP16 counter: Gal4-VP16 reporter inhibition counter-screen | Drosophila S2 Gal4-VP16 UAS-luciferase, luminescence, 20 h | 310,000 tested, 3.5% active | Potency, µM (titrated, usually from 53.6 µM), usual class: inhibitors | AID 2546;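 also: Gal4-VP16 expression switched on by copper sulfate through the metallothionein promoter; nearly all actives have a fitted effect of over 50% in size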
ELG1 DNA repair: ELG1-dependent DNA repair inhibition; HEK293T ELG1-luciferase reporter, luminescence, 16 h; DNA damage induced by 5-fluorouridine; Potency, µM (highest dose often 46.1 µM), most hits filed as inhibitors; 330,000 tested, 2.3% active; AID 504467; also: nearly all actives have a fitted effect of over 55% in size
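Quantitative HTS, concentration-response format. 2,000 cells/well co-treated with 5-fluorouridine and compound, 16 hr in 5% CO2 at 37 °C; ONE-Glo luminescence read after 30 min.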
RORgamma inh: inhibitors of mouse ROR gamma transcriptional activity; Drosophila S2 Gal4-RORgamma UAS-luciferase reporter, 20 h; 310,000 tested, 5.4% active; P51450; Potency, µM (series often up to 53.6 µM), actives largely listed as inhibitors; AID 2551; also: nearly all actives have a fitted effect of over 60% in size
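Luciferase reporter read in Schneider cells carrying Gal4-RORγ (mouse) and UAS-Photinus luciferase; cells given compound 1 h before 700 uM copper sulfate induction, then incubated 20 h at ambient temperature.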
B2AR arrestin: beta2AR (human) beta-arrestin recruitment activity | 330,000 tested, 0.02% active | P07550 | AID 492947 | beta-arrestin recruitment to beta2AR, cell-based reporter | Potency, µM (top dose mostly 46.1 µM), most hits filed as activators; also: nearly all actives have a fitted effect of over 65% in size
Target sequence (P07550 whole entry, looked up): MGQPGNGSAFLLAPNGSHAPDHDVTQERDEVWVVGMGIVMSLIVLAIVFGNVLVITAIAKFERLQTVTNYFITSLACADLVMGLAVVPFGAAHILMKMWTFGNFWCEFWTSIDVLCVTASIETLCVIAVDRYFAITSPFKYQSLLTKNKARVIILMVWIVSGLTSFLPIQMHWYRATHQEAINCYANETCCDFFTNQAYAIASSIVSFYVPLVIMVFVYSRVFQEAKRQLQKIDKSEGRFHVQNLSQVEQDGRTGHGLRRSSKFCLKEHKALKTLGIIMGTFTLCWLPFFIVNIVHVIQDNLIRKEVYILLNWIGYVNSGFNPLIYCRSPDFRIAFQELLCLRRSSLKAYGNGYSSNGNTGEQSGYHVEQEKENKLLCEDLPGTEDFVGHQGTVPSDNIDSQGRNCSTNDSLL
Hits are given with their value; n = inactive; u = inconclusive; x = not tested or not shown; [ ] = another dose, or the depositor's remark. Unless noted, calls follow the shape of the dose curve; as a rule, active = well fitted curve in the direction sought with a large enough effect; inconclusive = small, poorly fitted or top-dose-only effect, or another doubt; inactive = no such curve, though single readings can be large; an effect the other way counts as inactive or inconclusive.

SMILES	TSHR antag	VP16 counter	ELG1 DNA repair	RORgamma inh	B2AR arrestin
Cc1ccccc1-c1cc(NCCN2CCOCC2)ncn1	x	n	x	u	x
Cn1c(N=NC(=O)c2ccccc2)c(O)c2ccccc21	n	u	u	8.91µM	n
O=C(CN1C(=O)C2CC=CCC2C1=O)Nc1nnc(C2CC2)s1 (stereo unspecified)	n	x	n	x	n
O=C(CSc1nc2ccccc2s1)Nc1cc(S(=O)(=O)N2CCOCC2)ccc1Cl	n	n	23.1µM	n	n
COc1cc(CCCN2C(=S)NC[C@H]2Cc2ccc(O)cc2)cc(OC)c1OC	n	n	u	n	n
Cc1ccc(S(=O)(=O)N2CCOCC2)cc1C(=O)NC(=S)N1CC(C)CC(C)C1 (stereo unspecified)	n	5.01µM	u	1.58µM	n
O=C(Nc1cc(Cl)ccc1N1CCOCC1)c1ccc(Br)o1	n	u	u	u	n
O=C1C(Cl)=C(NS(=O)(=O)c2ccc([N+](=O)[O-])cc2)C(=O)c2ccccc21	n	n	18.3µM	n	n
Cc1ccc2c(Cl)cc(Cl)c(OCC(=O)N3CCCC3)c2n1	n	u	n	14.1µM	n
O=C(NCc1ccncc1)C(=O)Nc1nc(C23CC4CC(CC(C4)C2)C3)cs1	n	n	18µM	n[10 µM]	n
CC1Cc2cc(S(=O)(=O)N3CCC(C(=O)N4CCN(c5ccccc5F)CC4)CC3)ccc2N1C(=O)C1CC1 (stereo unspecified)	n	n	u	n	n
CCC(C)NC(=S)N(CCc1ccccc1)Cc1cc2cc(OC)c(OC)cc2[nH]c1=O (stereo unspecified)	n	u	6.51µM	n	n
Cc1ccc(-n2c(-c3ccccc3)cc(=O)nc2C)cc1	n	n	n	n	n
O=C(NC(=S)N1CCN(c2nc(-c3ccccc3)cs2)CC1)c1cccnc1	n	0.0079µM	n	0.112µM	n
Cc1noc2ncnc(Sc3ccccc3Cl)c12	n	n	n	n	n
COc1cc2ncnc(NCc3ccccc3)c2cc1OC	n	n	u	n	n
Cc1onc(-c2ccccc2)c1C(=O)OCC(=O)Nc1cccc(Cl)c1	n	x	13µM	x	n
O=C(N/N=C/c1ccc(O)c2ncccc12)c1cccc(Br)c1	n	u	u	16µM	n
Cc1ccc(C(=O)CSC2=C(C#N)C(c3ccco3)C3=C(CCCC3=O)N2)cc1 (stereo unspecified)	n	n	6.51µM	n	n
CCOc1ccc(OCC)c(NC(=O)CCCN2C(=S)NC(C)(C)CC2C)c1 (stereo unspecified)	n	6.31µM	n	6.31µM	n
CCOC(=O)C(C)Sc1nnc(-c2ccccc2O)n1-c1ccc(C)cc1 (stereo unspecified)	n	5.6µM	n	3.2µM	n
CC(/C=N/n1c(-c2cc(C)[nH]n2)n[nH]c1=S)=C\c1ccccc1	n	u	n	8.9µM	n
COc1ccc(SCC(c2ccccc2)N2CCN(CC(C)C)CCC2=O)cc1 (stereo unspecified)	x	n	x	n	x
FC(F)(F)c1cccc(N2CCN(C(=S)NC3CCCCC3)CC2)c1	n	u	n	16µM	n
O=c1c(-c2ccccc2)nc2cnc(N3CCNCC3)nc2n1C1CC1	x	n	x	n	x
SMILES	TSHR antag	VP16 counter	ELG1 DNA repair	RORgamma inh	B2AR arrestin
O=[N+]([O-])c1ccc(C[n+]2cc(-c3ccc(Cl)c(Cl)c3)n3c2CCCCC3)cc1	n	n	n	0.25µM	n
Cc1ccc(-c2cn(-c3ccccc3)c3[n+]2CCCS3)cc1	n	11µM	u	n	n
Cc1cccn2c(=O)cc(COC(=O)C(C)Oc3ccccc3)nc12 (stereo unspecified)	n	x	n	x	n
Cc1cc(NCc2ccccn2)n2nc(C)c(-c3ccc(Cl)cc3)c2n1	n	0.71µM	26µM	0.063µM	n
C/C(=N\Nc1nc2ccccc2nc1C)c1ccccc1O	n	2µM	n	0.22µM	n
COc1ccc(N2C(=O)CS/C2=N\C(=S)Nc2ccccc2)cc1	n	n	n	n	5.6µM
Nc1c(C(=O)Nc2ccccc2)c2nc3ccccc3nc2n1CCCN1CCOCC1	n	u	n	11.2µM	n
O=C(COc1ccc(Br)cc1)NNC(=S)NCc1ccccc1	n	u	n	u	n
COC(=O)[C@H]1[C@H]2C[C@@H]3c4[nH]c5cc(OC)ccc5c4CCN3C[C@H]2C[C@@H](OC(=O)c2cc(OC)c(OC)c(OC)c2)[C@@H]1OC	n	n	10µM	n	n
CC(C)[C@@H](CC(=O)N[C@@H]1CCNC[C@H]1C(=O)N[C@H](CC(=O)N[C@@H](CCC(=O)O)CC(=O)O)Cc1ccccc1)NC(=O)C[C@H](CO)NC(=O)[C@@H]1CCCC[C@H]1N	x	n	x	n	x
COc1ccc(-n2[nH]c3c4c(ncc3c2=O)CCCCC4)cc1	x	n	x	n	x
C=CCn1c(SC(C)C(=O)c2c(N)n(C)c(=O)n(C)c2=O)nnc1-c1ccoc1C (stereo unspecified)	n	x	n	x	n
COc1cc(CCC(=O)Nc2sccc2C#N)cc(OC)c1OC	n	n	23µM	u	n
CCC(NC(=S)NCc1ccc(F)cc1)c1ccc(C(C)C)cc1 (stereo unspecified)	n	4µM	u	2.8µM	n
Oc1ccc(/C=N/NC(=S)Nc2cccnc2)c(O)c1O	n	n	15µM	n	n
O=C(O)c1cc(=O)c2cccc(O)c2[nH]1	x	n	x	n	x
COc1cccc(N2CCN(C(C)C(=O)NC34CC5CC(CC(C5)C3)C4)CC2)c1 (stereo unspecified)	n	n	n	n	n
COc1ccccc1NS(=O)(=O)c1cccc(C(=O)N/N=C/c2ccc(C)o2)c1	n	14.1µM	n	11.2µM	n
O=C(NC(=S)Nc1ccccc1N1CCCCC1)c1cccs1	n	u	n	1.6µM	n
CCc1nc2ccccc2c(C(=O)OCc2nc3ccccc3c(=O)[nH]2)c1C	n	x	13µM	x	n
CCOC(=O)CCN1C(=O)[C@H]2[C@H]3[C@H](O)[C@H](O)C/C(=N/NC(=O)OCc4ccc(OC)cc4)[C@H]3CC[C@@H]2C1=O	x	n[10 µM]	x	n[10 µM]	x
Fc1ccc(NC(=S)NC2CCCCC2)c(F)c1F	n	7.1µM	u	8.9µM	n
CSc1cccc(NC(=S)Nc2ccc(F)cc2)c1	n	u	n	u	n
CC(C)(C)OC(=O)NNC(=S)NCc1ccc(Cl)cc1	n	u	n	14µM	n
CCN(Cc1ccccc1)C(=O)COC(=O)[C@@H]1CCCN1C(=O)c1cccs1	n	x	n	x	n
SMILES	TSHR antag	VP16 counter	ELG1 DNA repair	RORgamma inh	B2AR arrestin
CC(=C/c1ccccc1)/C=N/n1c(-c2ccco2)n[nH]c1=S	n	n	n	n	n
COc1ccc2[nH]c3c4c(ccc3c2c1)C(=O)C=CC4=O	n	8.9µM	16µM	6.3µM	u
CN(C)c1ncc2nc(-c3ccccc3)c(=O)n(C3CC3)c2n1	x	n	x	n	x
COC(=O)C/C=C/C(C)C(OCc1cccc(Br)c1)C(C)C(OC)C1CCCCC1 (stereo unspecified)	x	n[10 µM]	x	n[10 µM]	x
CCOC(=O)N1CCC(NC(=O)c2ccc3c(c2)N(Cc2ccccc2)CCS3)CC1	n	n	14.6µM	n	n
NS(=O)(=O)c1ccc(CNC(=O)c2cc(-c3ccccc3)nc3ccccc23)cc1	n	n	n	n	n

Source: PubChem BioAssay
